Among the test systems are HCT-15 colon; HT29 colon; SNB-75 CNS; SNB-19 CNS; U251 CNS; PC-3 prostate; SK-MEL-5 melanoma; UACC-62 melanoma; LOX IMVI melanoma; SK-MEL-28 melanoma; SK-MEL-2 melanoma; EKVX NSCLC; SN12C renal; UO-31 renal; TK-10 renal; ACHN renal; CAKI-1 renal; A498 renal; CCRF-CEM leukemia; MOLT-4 leukemia.
What all share (assay): NCI-60 one-dose screen, 48 h (100 = growth as untreated, 0 = no growth, -100 = all killed)
What all share (details): 10 µM unless noted

Molecules are shown by their SMILES. The panel holds about 83,000 compounds, 20% with a hit somewhere; the sample as a whole holds those more often.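 Treatment: one concentration, 48 hours, 96-well format. Scoring: percent growth, with anything below 10 considered active.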 Unmarked numbers belong to inactive results. The source made the active and inactive calls.

In the case of `O=C(CSc1nnc(-c2ccc(Cl)cc2)n1-c1ccccc1)Nc1ccccc1Cl`, the growth is 76.8% in the experiment with HCT-15 colon; 67.5% with HT29 colon; 65.8% in the experiment on SNB-75 CNS; 82.4% with SNB-19 CNS; 61.6% in the experiment with U251 CNS; 77.8% with PC-3 prostate. Further, the growth with SK-MEL-5 melanoma was 95.4%; in the experiment with UACC-62 melanoma it was 95.7%; with LOX IMVI melanoma, 15%; with SK-MEL-28 melanoma, 99.2%; in the experiment on SK-MEL-2 melanoma, 95.5%; with EKVX NSCLC it was 69.7%. Also, the growth in the experiment on SN12C renal is 29.4%; in the experiment on UO-31 renal it was 34.2%; in the experiment on TK-10 renal, 85.1%; in the experiment on ACHN renal, 21.7%; with CAKI-1 renal, 74.6%; with A498 renal, 104%. Also, the growth in the experiment on CCRF-CEM leukemia is 76.7%; in the experiment with MOLT-4 leukemia it was 85.3%.
For the compound `O=C(Nc1cccc(C(F)(F)F)c1)N1CCN(c2cc(-c3cn(-c4ccccc4)nc3-c3cccc(O)c3)ccn2)CC1`, the growth in the experiment on HCT-15 colon was 22.2%; in the experiment on HT29 colon it was 24.5%; in the experiment with SNB-75 CNS, 71.8%; in the experiment on SNB-19 CNS it was 57.4%; with U251 CNS it was 48.1%; in the experiment on PC-3 prostate, 28.2%. Besides, the growth is 40.2% with SK-MEL-5 melanoma; 40% in the experiment on UACC-62 melanoma; 25.5% with LOX IMVI melanoma; 55% in the experiment on SK-MEL-28 melanoma; 43.7% with SK-MEL-2 melanoma; 42% with EKVX NSCLC. Besides, the growth in the experiment with SN12C renal is 49%; with UO-31 renal, 25.3%; in the experiment on TK-10 renal, 63.3%; with ACHN renal it was 39.2%; with CAKI-1 renal, 51.8%; with A498 renal it was 49.4%. Also, the growth was 21.5% with CCRF-CEM leukemia and 18.9% in the experiment with MOLT-4 leukemia.
For the compound `C/C(=N/N)c1nnn(-c2ccc(Br)cc2)c1C`, the growth in the experiment with HCT-15 colon was 103%; with HT29 colon it was 106%; in the experiment with SNB-75 CNS it was 98.1%; with SNB-19 CNS it was 97.9%; with U251 CNS, 98.6%; in the experiment with PC-3 prostate, 95.8%. For the same compound, the growth was 99.6% with SK-MEL-5 melanoma; 98.1% in the experiment with UACC-62 melanoma; 86.2% in the experiment on LOX IMVI melanoma; 99.2% with SK-MEL-28 melanoma; 112% in the experiment on SK-MEL-2 melanoma; 99.5% in the experiment on EKVX NSCLC. The growth in the experiment on SN12C renal is 91%; with UO-31 renal, 79.7%; in the experiment with TK-10 renal, 98.1%; with ACHN renal, 101%; in the experiment with CAKI-1 renal it was 91.6%; in the experiment on A498 renal, 93.3%. The growth was 109% in the experiment on CCRF-CEM leukemia and 93.6% with MOLT-4 leukemia.
With `O=C(/C=C/c1csc(Br)n1)NO`, the growth in the experiment on HCT-15 colon was 49%; in the experiment on HT29 colon it was 11.3%; in the experiment on SNB-75 CNS it was 9.37% (active); with SNB-19 CNS, 38.5%; in the experiment on U251 CNS, 31.4%; in the experiment on PC-3 prostate, 44.3%. For the same compound, the growth in the experiment on SK-MEL-5 melanoma is -33.1% (active); in the experiment on UACC-62 melanoma it was -2.56% (active); with LOX IMVI melanoma, -13.8% (active); in the experiment with SK-MEL-28 melanoma, 33.4%; with SK-MEL-2 melanoma it was 37.6%; in the experiment with EKVX NSCLC, 37.5%. Further, the growth in the experiment on SN12C renal is 68.7%; in the experiment with UO-31 renal it was 15.5%; with TK-10 renal, -9.31% (active); in the experiment on ACHN renal it was 8.2% (active); in the experiment on CAKI-1 renal, 15.9%; in the experiment on A498 renal, -5.59% (active). The growth was 21.2% with CCRF-CEM leukemia and 9.51% (active) with MOLT-4 leukemia.
For the compound `O=c1nc(Nc2ccc([N+](=O)[O-])cc2O)sc2ccccc12`, the growth in the experiment on HCT-15 colon is 26.6%; in the experiment on HT29 colon, 81.7%; with SNB-75 CNS, -11.7% (active); in the experiment on SNB-19 CNS, 28.7%; in the experiment on U251 CNS it was 36.8%; in the experiment with PC-3 prostate, 16.5%. For the same compound, the growth in the experiment with SK-MEL-5 melanoma is 21%; in the experiment with UACC-62 melanoma it was 15.2%; with LOX IMVI melanoma, 41.2%; in the experiment on SK-MEL-28 melanoma, 50.8%; in the experiment on SK-MEL-2 melanoma, 39.4%; in the experiment on EKVX NSCLC, 38%. Also, the growth in the experiment with SN12C renal is 34.5%; with UO-31 renal, 35.8%; with TK-10 renal, 82%; with ACHN renal, 43.5%; in the experiment with CAKI-1 renal it was 33%; with A498 renal, -7.49% (active). Also, the growth with CCRF-CEM leukemia was 16.6%; in the experiment with MOLT-4 leukemia, 31.1%.
As to `Cc1ccc(-c2cc3nc(C(Cl)Cl)nc(-c4ccc(S(=O)(=O)N(C)C)cc4)n3n2)cc1`, the growth in the experiment on HCT-15 colon was 74.9%; in the experiment on HT29 colon, 66.5%; in the experiment on SNB-75 CNS, 108%; with SNB-19 CNS, 89.4%; in the experiment with U251 CNS it was 83.8%; in the experiment with PC-3 prostate, 91.7%. For the same compound, the growth is 91.5% in the experiment with SK-MEL-5 melanoma; 88.9% with UACC-62 melanoma; 45.7% in the experiment on LOX IMVI melanoma; 99.5% in the experiment on SK-MEL-28 melanoma; 113% in the experiment with SK-MEL-2 melanoma; 103% with EKVX NSCLC. For the same compound, the growth with SN12C renal was 50.7%; with UO-31 renal, 92.1%; in the experiment on TK-10 renal it was 107%; in the experiment with ACHN renal it was 83.2%; with CAKI-1 renal, 82.2%; in the experiment on A498 renal it was 101%. Further, the values for the growth in the experiment with CCRF-CEM leukemia and with MOLT-4 leukemia were 69.3% and 75.6%, respectively.
With `N#Cc1c(-c2ccc(Br)cc2)cc(-c2c[nH]c3ccccc23)nc1N`, the growth in the experiment with HCT-15 colon was 16.8%; in the experiment on HT29 colon, 27.4%; in the experiment with SNB-75 CNS, 37.9%; in the experiment on SNB-19 CNS, 66.1%; in the experiment on U251 CNS, 52.6%; in the experiment with PC-3 prostate, 55.2%. For the same compound, the growth was 58.9% in the experiment with SK-MEL-5 melanoma; 64.9% with UACC-62 melanoma; 28.7% in the experiment with LOX IMVI melanoma; 59.3% in the experiment with SK-MEL-28 melanoma; 39.6% in the experiment on SK-MEL-2 melanoma; 51.6% in the experiment on EKVX NSCLC. In addition, the growth was 66.3% in the experiment with SN12C renal; 43.6% with UO-31 renal; 96.8% in the experiment on TK-10 renal; 57.4% in the experiment with ACHN renal; 30.9% in the experiment with CAKI-1 renal; 63.7% in the experiment with A498 renal. In addition, the growth in the experiment on CCRF-CEM leukemia was 34.1%; in the experiment on MOLT-4 leukemia, 41.4%.
